16 compounds from PubChem BioAssay can be followed below.

A number with no mark means an inactive call.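 The calls were made as follows: active = viability at or below 10% of carrier control in both of two separate runs; inconclusive = viability at or below 10% in only one of the two runs; inactive = the rest.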

The assay in a line: reduced viability of SK-BR-3 breast cancer cells – cell-based, 24 h, human, pilot screen (AID 572).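 Also: compound exposure lasted between 18 and 24 h rather than exactly 24 h; 100% = carrier-treated control wells.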 The note with it: SK-BR-3 viability, CellTiter-Glo luminescence, at 10 µM, hits give low values. On the technique in general: In ATP-based viability assays light output follows the ATP content of the culture.
By viability is commonly meant a read-out of living cells in per cent, often relative to untreated cells. Consider `CC(C)(C)OC(=O)N1CC=C2C(C#N)=C(N)C(C#N)(C#N)[C@H](c3cccnc3)[C@H]2C1`, for which the viability was 88%.
Consider `COc1cccc(N(C(=O)c2ccco2)C(C(=O)NC2CCCC2)c2ccc(N(C)C)cc2)c1` (stereo unspecified), for which the viability was 98%.
As for `CCOC(=O)C1(C(=O)OCC)C(c2ccccc2)CC(O)N1C(C)=O` (stereo unspecified), the viability was 116%.
For the compound `Cc1cccc(NC(=O)c2cnc3sccn3c2=O)n1`, the viability is 99%.
`CCCn1c(SCC(=O)Nc2nnc(-c3ccccc3)s2)nnc1-c1ccccn1`: the viability was 98.5%.
Consider `COc1ccc(-c2c3c(=O)n(C)c(=O)n(C)c3cn2-c2cccc(OC)c2)cc1`, for which the viability is 105%.
Consider `CCOC(=O)C1CCN(Cc2ccc(C(=O)OC)cc2)CC1`, for which the viability was 93.5%.
The figure for `O=C1c2ccccc2C(Nc2ccc3c(c2)OCCO3)N1Cc1ccco1` (stereo unspecified) is 106%; for `COc1cc(/C=N/n2c(C)nnc2C)cc(OC)c1OC` it is 104%.
As for `Cc1cccc(N(C)C(=O)c2cc3cc4ccc(C)cc4nc3o2)c1`, the figure is 89%.
Take `Cc1cc(NC(=O)CSc2nccn2-c2ccc(Cl)cc2)no1`: the viability was 91.5%.
Take `Cc1ccc2[nH]c(=O)c(CN(CCCO)S(=O)(=O)c3c(C)ccc4nsnc34)cc2c1`: the viability is 91%.
The figure for `Cc1ccc(S(=O)(=O)C2(C(=O)N3CCCCCC3)CC2)cc1` is 96.5%; for `COc1cc(CN2CCSCC2)cc(OC)c1OC` it is 89.5%.
In the case of `CCOc1ccc(-c2nc(S(=O)(=O)c3ccccc3)c(NCc3cccnc3)o2)cc1`, the viability was 97%.
Regarding `CC(=O)Nc1ccc(NS(=O)(=O)c2ccc(Cl)c(C(=O)O)c2)cc1`, the viability was 106%.
